The values below come from ChEMBL document CHEMBL1157539, “Thousands of chemical starting points for antimalarial lead identification” (Nature, 2010).

One may read the Inhibition as the percentage by which the read-out fell short of the control.

This assay relates to HepG2. The assay is described as follows: GSK_TCMDC: Percent inhibition of human HepG2 cell line. Test compounds present at 10uM. The format is functional.
`CC(C)N(C(=O)CSc1nc2cc(Cl)ccc2c(=O)n1Cc1ccccc1)C(C)C`: the Inhibition amounted to 0%.

For `NC1CCN(c2nc(NCCCc3ccc(O)cc3)nc(NCc3ccccc3-c3ccc(C(F)(F)F)cc3)n2)CC1.O=C(O)C(F)(F)F`, the Inhibition is listed as 15%.

The compound `Cc1cc(N(C)CCN(C)C)nc(Nc2ccc(Br)cc2)n1` gave an Inhibition of 7%.

In turn, `Fc1ccc2[nH]c(-c3cccc(-c4ccc(CNCc5ccccc5)cc4)c3)nc2c1.O=C(O)C(F)(F)F` returned an Inhibition of 27%.

For the compound `CN(C)C(C)(C)CN(Cc1ccc(-c2ccc(C(F)(F)F)cc2)cc1)C(=O)Cn1c(CCc2cccc(F)c2F)nc(=O)c2ccccc21.O=C(O)C(O)C(O)C(=O)O`, the Inhibition turned out to be 64%.

Turning to `O=C(O)C(F)(F)F.OCCN1CCN(Cc2ccc(-c3cccc(-c4nc5cc(F)ccc5[nH]4)c3)cc2)CC1`, the Inhibition was 21%.

`O=C(Nc1ccc(F)cc1)NC1CCN(c2ccnc3cc(Cl)ccc23)C1.O=C(O)C(F)(F)F` (stereo not drawn) registered an Inhibition of 17%.

In the case of `COc1ccc(CCN(C)CCCN2CCC(NC(=O)c3cccc4c(=O)c5ccccc5sc34)CC2)cc1OC.O=C(O)C(=O)O`, the Inhibition is 67%.

On to `Cc1nc2nc(N)nc(N)c2c(C)c1Cc1ccccc1.Cl`, for which the Inhibition came to 62%.

In the case of `COc1cc(OC)c2c(C)cc(NCCCn3ccnc3)nc2c1`, the Inhibition was 6%.

`O=C(Nc1cccc(-c2csc(-c3nc4ccccc4[nH]3)c2)c1)c1cc(=O)c2ccccc2[nH]1` yielded an Inhibition of 41%.

For the compound `CCCN(CC1CC1)c1nc(C)nc2c(-c3ccccc3)cc(C)cc12`, the Inhibition was 72%.

With `O=C(Nc1cccc(CN2CCCN(CCc3ccccc3)CC2)c1)c1cc2ccccc2s1.O=C(O)C(F)(F)F`, the Inhibition was 37%.
